Source: PubChem BioAssay AID1159580 (chemical genetic matrix, 2015)
The campaign covered roughly 5,500 compounds. About 2,000 (36%) were called active. Another 18% or so got no clear call; they are omitted. Cut-off read from the data, not from the text of the source: active = normalized growth mostly below about 0.91 (no sharp cut-off); inconclusive = no clear call, values can overlap the other calls; inactive = mostly above about 0.92. This is one part of the list.

Experiment: chemical genetic growth profiling, strain panel (AID 1159580);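 note: tested at 20 µM; growth read once vehicle control cultures reached saturation at 30 °C; 1 = growth at the plate median or of vehicle wells; lower values mean less growth of the strain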
Conditions: growth OD

Measured: normalized growth

C[N+]12CCC(CC1)C(OC(=O)C(O)(c1ccccc1)c1ccccc1)C2 (configuration not stated)
inactive: S. cerevisiae deletion strains, locus YJR075W, strain HOC1, active compounds read low 0.982 | S. cerevisiae deletion strains, locus YKL009W, strain mrt4, active compounds read low 0.998 | S. cerevisiae deletion strains, locus YKL068W, active compounds read low 0.985 | S. cerevisiae deletion strains, locus YKL085W, strain MDH1 (second series), active compounds read low 0.994 | S. cerevisiae deletion strains, locus YKL085W, strain MDH1, active compounds read low 0.994 | S. cerevisiae deletion strains, locus YKL160W, strain elf1, active compounds read low 0.962 | S. cerevisiae deletion strains, locus YKL190W, strain CNB1, active compounds read low 1 | S. cerevisiae deletion strains, locus YKR001C, strain vps1, active compounds read low 0.958 | S. cerevisiae deletion strains, locus YKR026C, strain gcn3, active compounds read low 0.984 | S. cerevisiae deletion strains, locus YKR091W, strain srl3, active compounds read low 0.972 | S. cerevisiae deletion strains, locus YLL001W, strain dnm1, active compounds read low 0.922 | S. cerevisiae deletion strains, locus YLL026W, active compounds read low 0.975 | S. cerevisiae deletion strains, locus YLL041C, strain sdh2, active compounds read low 1 | S. cerevisiae deletion strains, locus YLR027C, strain aat2, active compounds read low 0.977 | S. cerevisiae deletion strains, locus YLR039C, strain RIC1, active compounds read low 1.02 | S. cerevisiae deletion strains, locus YLR058C, strain SHM2, active compounds read low 0.985 | S. cerevisiae deletion strains, locus YLR102C, strain apc9, active compounds read low 0.987 | S. cerevisiae deletion strains, locus YLR113W, strain HOG1, active compounds read low 0.975 | S. cerevisiae deletion strains, locus YLR221C, strain rsa3, active compounds read low 0.929 | S. cerevisiae deletion strains, locus YLR258W, strain gsy2, active compounds read low 0.979 | S. cerevisiae deletion strains, locus YLR262C, strain YPT6 (second series), active compounds read low 0.955 | S. cerevisiae deletion strains, locus YLR262C, strain YPT6, active compounds read low 1 | S. cerevisiae deletion strains, locus YLR268W, strain sec22, active compounds read low 0.906 | S. cerevisiae deletion strains, locus YLR320W, strain mms22, active compounds read low 0.952 | S. cerevisiae deletion strains, locus YLR330W, strain CHS5, active compounds read low 0.995 | S. cerevisiae deletion strains, locus YLR342W, strain FKS1 (second series), active compounds read low 1.01 | S. cerevisiae deletion strains, locus YLR342W, strain FKS1, active compounds read low 0.989 | S. cerevisiae deletion strains, locus YLR357W, strain rsc2, active compounds read low 0.983 | S. cerevisiae deletion strains, locus YLR370C, strain arc18, active compounds read low 0.966 | S. cerevisiae deletion strains, locus YLR371W, strain rom2, active compounds read low 0.977 | S. cerevisiae deletion strains, locus YLR384C, strain iki3, active compounds read low 0.985 | S. cerevisiae deletion strains, locus YLR418C, strain cdc73, active compounds read low 0.955 | S. cerevisiae deletion strains, locus YML016C, strain PPZ1, active compounds read low 0.989 | S. cerevisiae deletion strains, locus YML032C, strain rad52, active compounds read low 0.96 | S. cerevisiae deletion strains, locus YML120C, strain ndi1, active compounds read low 0.939 | S. cerevisiae deletion strains, locus YML124C, strain tub3, active compounds read low 0.985 | S. cerevisiae deletion strains, locus YMR058W, strain fet3, active compounds read low 0.981 | S. cerevisiae deletion strains, locus YMR078C, strain ctf18, active compounds read low 0.977 | S. cerevisiae deletion strains, locus YMR125W, strain sto1, active compounds read low 0.924 | S. cerevisiae deletion strains, locus YMR129W, active compounds read low 1.01 | S. cerevisiae deletion strains, locus YMR205C, strain PFK2, active compounds read low 0.948 | S. cerevisiae deletion strains, locus YMR223W, strain ubp8, active compounds read low 1.01 | S. cerevisiae deletion strains, locus YMR231W, strain pep5, active compounds read low 1 | S. cerevisiae deletion strains, locus YMR263W, strain SAP30, active compounds read low 0.985 | S. cerevisiae deletion strains, locus YMR307W, strain GAS1, active compounds read low 1 | S. cerevisiae deletion strains, locus YNL067W, strain RPL9B, active compounds read low 0.978 | S. cerevisiae deletion strains, locus YNL071W, strain lat1, active compounds read low 1 | S. cerevisiae deletion strains, locus YNL128W, strain TEP1, active compounds read low 0.998 | S. cerevisiae deletion strains, locus YNL153C, strain GIM3, active compounds read low 0.98 | S. cerevisiae deletion strains, locus YNL183C, strain NPR1, active compounds read low 0.932 | S. cerevisiae deletion strains, locus YNL209W, strain ssb2, active compounds read low 0.978 | S. cerevisiae deletion strains, locus YNL233W, strain BNI4, active compounds read low 0.978 | S. cerevisiae deletion strains, locus YNL248C, strain rpa49, active compounds read low 0.984 | S. cerevisiae deletion strains, locus YNL250W, strain rad50, active compounds read low 0.985 | S. cerevisiae deletion strains, locus YNL271C, strain bni1, active compounds read low 0.974 | S. cerevisiae deletion strains, locus YNL298W, strain CLA4, active compounds read low 0.984 | S. cerevisiae deletion strains, locus YNL307C, strain MCK1, active compounds read low 0.969 | S. cerevisiae deletion strains, locus YNL322C, strain KRE1 (second series), active compounds read low 0.966 | S. cerevisiae deletion strains, locus YNL322C, strain KRE1, active compounds read low 0.998 | S. cerevisiae deletion strains, locus YNR049C, strain mso1, active compounds read low 0.973 | S. cerevisiae deletion strains, locus YNR052C, strain pop2, active compounds read low 0.986 | S. cerevisiae deletion strains, locus YOL006C, strain TOP1, active compounds read low 0.965 | S. cerevisiae deletion strains, locus YOL012C, strain htz1 0.92 | S. cerevisiae deletion strains, locus YOL147C, strain pex11, active compounds read low 0.985 | S. cerevisiae deletion strains, locus YOR001W, strain rrp6, active compounds read low 1.04 | S. cerevisiae deletion strains, locus YOR061W, strain CKA2, active compounds read low 0.99 | S. cerevisiae deletion strains, locus YOR069W, strain VPS5, active compounds read low 0.986 | S. cerevisiae deletion strains, locus YOR070C, strain gyp1, active compounds read low 0.985 | S. cerevisiae deletion strains, locus YOR080W, strain dia2, active compounds read low 0.97 | S. cerevisiae deletion strains, locus YOR083W, strain WHI5, active compounds read low 0.965 | S. cerevisiae deletion strains, locus YOR106W, strain vam3, active compounds read low 0.951 | S. cerevisiae deletion strains, locus YOR136W, strain idh2, active compounds read low 0.979 | S. cerevisiae deletion strains, locus YOR144C, strain elg1, active compounds read low 0.984 | S. cerevisiae deletion strains, locus YOR184W, strain ser1, active compounds read low 0.96 | S. cerevisiae deletion strains, locus YOR231W, strain MKK1, active compounds read low 0.98 | S. cerevisiae deletion strains, locus YOR265W, strain rbl2, active compounds read low 0.986 | S. cerevisiae deletion strains, locus YOR270C, strain vph1, active compounds read low 0.995 | S. cerevisiae deletion strains, locus YOR290C, strain snf2, active compounds read low 0.966 | S. cerevisiae deletion strains, locus YOR316C, strain cot1, active compounds read low 0.975 | S. cerevisiae deletion strains, locus YPL051W, strain arl3, active compounds read low 0.987 | S. cerevisiae deletion strains, locus YPL055C, strain LGE1, active compounds read low 0.992 | S. cerevisiae deletion strains, locus YPL078C, strain atp4, active compounds read low 0.958 | S. cerevisiae deletion strains, locus YPL106C, strain sse1, active compounds read low 0.94 | S. cerevisiae deletion strains, locus YPL240C, strain hsp82, active compounds read low 0.996 | S. cerevisiae deletion strains, locus YPL241C, strain CIN2, active compounds read low 0.996 | S. cerevisiae deletion strains, locus YPL256C, strain CLN2, active compounds read low 0.959 | S. cerevisiae deletion strains, locus YPR119W, strain clb2, active compounds read low 0.983 | S. cerevisiae deletion strains, locus YPR141C, strain kar3, active compounds read low 0.967 | S. cerevisiae deletion strains, locus YPR163C, strain tif3, active compounds read low 0.973 | S. cerevisiae deletion strains, locus YPR167C, strain met16, active compounds read low 0.978 | S. cerevisiae deletion strains, strain wtn01, active compounds read low 0.964 | S. cerevisiae strains, strain wild type, active compounds read low 0.992
